Inconclusive results are not listed. Entries that show only a call come without a potency. Calls of active or inactive are those of the source. The call rests on the fitted dose curve; in most records, active means well fitted inhibition curve with a large enough effect; inconclusive means small, poorly fitted or top-dose-only effect; inactive means flat fitted curve, though single readings scatter.
Potency means the concentration at half of the fitted maximal effect.

Sequence of Dual specificity protein kinase CLK4 (Homo sapiens) (Q9HAZ1 whole entry, looked up): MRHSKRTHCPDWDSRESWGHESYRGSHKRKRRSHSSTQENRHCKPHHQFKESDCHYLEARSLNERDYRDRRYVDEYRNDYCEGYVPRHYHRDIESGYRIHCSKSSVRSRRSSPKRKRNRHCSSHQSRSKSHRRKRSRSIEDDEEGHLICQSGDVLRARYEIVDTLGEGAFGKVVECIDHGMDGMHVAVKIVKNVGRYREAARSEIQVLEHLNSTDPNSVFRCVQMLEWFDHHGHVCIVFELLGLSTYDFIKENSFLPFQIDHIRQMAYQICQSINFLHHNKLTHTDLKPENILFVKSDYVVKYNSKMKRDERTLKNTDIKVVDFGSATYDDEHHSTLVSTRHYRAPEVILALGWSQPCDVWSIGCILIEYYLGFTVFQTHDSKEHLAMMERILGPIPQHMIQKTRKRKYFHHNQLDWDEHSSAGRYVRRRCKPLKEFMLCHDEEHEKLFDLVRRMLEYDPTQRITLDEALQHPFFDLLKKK

The assay addresses Dual specificity protein kinase CLK4 (Homo sapiens) (UniProt Q9HAZ1). In words: qHTS Assay for Inhibitors of CDC-like Kinase 4 (Kinase-Glo Assay) (AID 1770). Further: nearly all actives have a fitted effect of over 65% in size. As to conditions: recombinant Clk4, Kinase-Glo ATP depletion luminescence; series mostly up to 66.7 µM. The procedure, abridged: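 Clk4 25 nM, RS peptide 100 uM, ATP 1 uM, pH 7.5 Tris, 10 mM MgCl2, 2.5 mM DTT; 4.5 h RT; ATP depletion read by Kinase-Glo luminescence.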
A general note: qHTS replaces the single test concentration by a dilution series.
For the compound `Cc1ccccc1-c1cncnc1NCc1ccccc1`, the Potency result was “inactive”.

Take `CN(C)C(=O)c1ccc(-c2cc(NCc3cccnc3)ncn2)cc1`: the Potency is 15.8 µM (active).

As to `Cc1noc(C)c1-c1cc(NCc2cccnc2)ncn1`, the Potency is 15.8 µM (active).

For the compound `CN(C)c1ncc2nc(-c3cc(F)cc(F)c3)c(=O)n(CCC#N)c2n1`, the Potency entry was “inactive”.

On to `c1nc(NC2CCNCC2)c2cc(-c3ccoc3)ccc2n1`, for which the Potency was 0.891 µM (active).

Turning to `Fc1ccc(Nc2ncncc2-c2ccccc2C(F)(F)F)cc1`, the Potency result was “inactive”.

For `COc1ccc(-c2nc3cnc(Oc4ccccc4)nc3n(CCC#N)c2=O)cc1`, the Potency entry is “inactive”.

`COc1ccc(-c2nc3cnc(N4CCN(C)CC4)nc3n(Cc3cccs3)c2=O)cc1`: the Potency result is “inactive”.

Consider `COc1ccc(-n2c(=O)c(-c3ccc(F)cc3)nc3cnc(N4CCOCC4)nc32)cc1`, for which the Potency entry was “inactive”.

On to `Cc1noc(C)c1-c1nccc(N2CCOCC2)n1`, for which the Potency was 14.1 µM (active).

Turning to `COc1ccccc1CCn1c(=O)c(-c2cccc(F)c2)nc2cncnc21`, the Potency entry is “inactive”.

For the compound `COCCn1c(=O)cnc2cnc(Oc3ccc(OC)cc3)nc21`, the Potency entry is “inactive”.

As to `O=c1c(-c2ccc(F)cc2)nc2cnc(Oc3ccccc3)nc2n1C1CC1`, the Potency result is “inactive”.

As to `COc1ccc(Oc2ncc3nc(C)c(=O)n(C[C@H]4CCCO4)c3n2)cc1`, the Potency result was “inactive”.

On to `CCNc1ncc2nc(-c3cccs3)c(=O)n(C)c2n1`, for which the Potency entry was “inactive”.

`COCCNc1nc(-c2ccccc2Cl)nc2ccccc12`: the Potency is 15.8 µM (active).

With `CN(C)c1ccc(-c2ccc3ncnc(N(C)C)c3c2)cc1`, the Potency is 3.55 µM (active).

As to `COCCn1c(=O)c(C)nc2cnc(N(C)C)nc21`, the Potency result is “inactive”.

Values taken from PubChem BioAssay (NCATS).
